An excerpt weighted towards active compounds, which were near 19% of everything screened.
TDP1 inh = TDP1 (human) enzyme inhibition; Q9NUW8; recombinant TDP1, AlphaScreen DNA substrate cleavage; Potency, µM (titrated, usually from 130 µM), without a hit: at the top dose activity change, negative = inhibition, actives largely listed as inhibitors; 0.28% of 350,000 active; AID 485290; note: nearly all actives have a fitted effect of over 40% in size
Target sequence (Q9NUW8 whole entry, looked up): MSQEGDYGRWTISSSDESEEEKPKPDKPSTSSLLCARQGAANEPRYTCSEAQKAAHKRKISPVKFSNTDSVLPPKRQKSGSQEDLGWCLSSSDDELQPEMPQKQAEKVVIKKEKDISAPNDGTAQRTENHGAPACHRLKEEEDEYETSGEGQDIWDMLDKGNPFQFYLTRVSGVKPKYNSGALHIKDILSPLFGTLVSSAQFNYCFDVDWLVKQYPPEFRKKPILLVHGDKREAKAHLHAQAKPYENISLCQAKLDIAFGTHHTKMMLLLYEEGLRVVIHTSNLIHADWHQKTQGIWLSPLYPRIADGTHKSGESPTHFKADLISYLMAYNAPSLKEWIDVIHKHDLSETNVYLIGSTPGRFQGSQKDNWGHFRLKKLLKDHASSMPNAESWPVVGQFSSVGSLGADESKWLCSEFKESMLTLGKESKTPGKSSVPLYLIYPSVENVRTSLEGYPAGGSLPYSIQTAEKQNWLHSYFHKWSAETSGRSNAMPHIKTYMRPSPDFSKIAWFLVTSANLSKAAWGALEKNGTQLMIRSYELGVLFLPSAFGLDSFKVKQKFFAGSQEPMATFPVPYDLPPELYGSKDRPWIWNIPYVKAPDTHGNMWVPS
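Enzyme-compound mixtures sat 15 min at room temperature, followed by a 5 min reaction with 15 nM final substrate and 10 min with AlphaScreen beads. Recombinant human Tdp1 was used at 1 nM final.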
RORg inh = blocks mouse ROR gamma transcriptional activity; Drosophila S2 Gal4-RORgamma UAS-luciferase reporter, 20 h; 5.4% of 310,000 active; P51450; AID 2551; Potency, µM (top dose mostly 53.6 µM), for inactives: at the top dose activity change, negative = inhibition, most hits filed as inhibitors; note: nearly all actives have a fitted effect of over 60% in size
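Drosophila Schneider cells stably carrying a metallothionein-driven Gal4 DBD–ROR gamma fusion and a UAS-Photinus luciferase reporter were exposed to compound for 1 hr, then induced with copper sulfate (700 uM final) for 20 hr at ambient temperature before luminescence reading.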
VP16 counter = inhibits Gal4-VP16 luciferase reporter, ROR gamma counter-screen; Drosophila S2 Gal4-VP16 UAS-luciferase, luminescence, 20 h; Potency, µM (titrated, usually from 53.6 µM), for the others: top-dose activity, negative = inhibition, usual class: inhibitors; 3.5% of 310,000 active; AID 2546;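 note: Gal4-VP16 expression switched on by copper sulfate through the metallothionein promoter; nearly all actives have a fitted effect of over 50% in size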
TDP1 cell noCPT = qHTS for Inhibitors of human tyrosyl-DNA phosphodiesterase 1 (TDP1): qHTS in cells in absence of CPT. AID 686978, 2013. Potency, µM (highest dose often 46.2 µM), without a hit: at the top dose activity change, negative = growth inhibition, usual class: inhibitors. DT40 Tdp1-/- hTDP1 cells, no CPT, ATP luminescence, 48 h. 15% of 420,000 active; note: nearly all actives have a fitted effect of over 55% in size
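Growth kinetics read by CellTiter-Glo luminescence after ≥48 hr at 37 °C. Cells: DT40 Tdp1-/- stably carrying human TDP1, 400 per well, compound exposure in the absence of CPT (DMSO vehicle).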
DT40 TDP1 CPT = DT40-hTDP1 cell growth loss with CPT; 12% of 420,000 active; chicken DT40 Tdp1-/-;hTDP1 cells + 20 nM CPT, ATP luminescence, 48 h; Potency, µM (top dose mostly 46.2 µM), for inactives: at the highest dose activity change, negative = growth inhibition, actives largely listed as inhibitors; note: nearly all actives have a fitted effect of over 55% in size
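Chicken DT40 Tdp1-/- cells stably complemented with human TDP1 were seeded at 400 cells/well in medium containing 20 nM camptothecin, exposed to pin-transferred compounds, and grown at 37 °C for at least 48 hr. Viability was read as ATP luminescence.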
The depositor's hits bear a star; ? = inconclusive; . = not tested or not shown; [ ] = dose if it differs, or a comment. Calls come from the whole dose curve; as a rule, active = well fitted curve in the direction sought with a large enough effect; inconclusive = small, poorly fitted or top-dose-only effect, or another doubt; inactive = no such curve, though single readings can be large; an effect the other way counts as inactive or inconclusive. % is set by controls: 0 for no effect and ±100 for the full control effect; potency is the fitted concentration of half-maximal effect.

SMILES | TDP1 inh | RORg inh | VP16 counter | TDP1 cell noCPT | DT40 TDP1 CPT
O=c1cnnc(Nc2ccc(Nc3ccccc3)cc2)[nH]1 | 8% | 2% | -8% | ? | -14%
CCC[N+](C)(C)c1ccc(/C=C/c2ccnc3ccccc23)cc1 | . | . | . | 0.18µM* | 0.025µM*
CC1CCN(CCc2nc3cc(NC(=O)COc4ccc([N+](=O)[O-])cc4)ccc3n2C)CC1 | 4% | 8% | -2% | ? | 16µM*
Cc1ccccc1C1(O)c2ccccc2-c2ccccc21 | . | . | . | 15µM* | 23µM*
CN(CC(=O)Nc1cccc(Cl)c1)S(=O)(=O)c1ccc2[nH]c(=O)oc2c1 | -18% | -1% | -7% | 2% | 6%
O=C(CSC(=S)N1CCCC1)N1CCN(S(=O)(=O)c2cccc([N+](=O)[O-])c2)CC1 | 3% | 3% | 1% | -1% | 7%
Cc1ccccc1Nc1c(-c2ccc(N3CCOCC3)cc2)nc2cccc(C)n12 | 4%[12.3 µM] | . | . | ? | ?
CCn1cc(/C=N\NC(=O)c2ccc(Cl)cc2)cn1 | 3% | 11µM* | -8% | -5% | 6%
Cc1oc2cc3c(C(=O)N4CCCCC4)c(C)oc3cc2c1C(=O)N1CCCCC1 | 5% | 2µM* | ? | 18µM* | ?
CSc1nc(C)c2c(n1)N(c1ccc(F)cc1)CC2 | -2% | -15% | 5% | ? | -2%
CC1CN(c2ccc([N+](=O)[O-])cc2F)CCN1C(=O)c1ccco1 (centres undefined) | 1% | 24% | ? | ? | ?
Cc1onc(-c2ccccc2)c1C(=O)N1CCN(CCc2ccccc2)CC1 | 4% | -4% | 5% | ? | -19%
CC(C)CCCC(C)NC(=O)c1cc(S(=O)(=O)N2CCCCC2)ccc1N1CCOCC1 (centres undefined) | 0% | . | . | 13µM* | 23µM*
COc1ccc(Cn2ccc3nc(C)c(C(=O)N4CCN(c5ccccc5)CC4)cc3c2=O)cc1 | -1% | . | . | -7% | 3%
CCOc1ccccc1CN1CCN(Cc2[nH]c3ccccc3c2C)CC1CCO (centres undefined) | -1% | ? | ? | 15µM* | ?
Cc1ccc(/C=N/n2c(COc3ccccc3)n[nH]c2=S)cc1 | . | 3.2µM* | ? | 11% | 4%
COc1ccc(C)cc1NC(=O)c1oc2ccc(S(=O)(=O)N3CCOCC3)cc2c1C | 10% | . | . | -3% | -7%
O=C(c1cccc(N2C(=O)c3ccccc3C2=O)c1)N1CCCC(C(F)(F)F)C1 (centres undefined) | -1% | . | . | -7% | 1%
O=C(NCCC1=CCCCC1)c1ccc2c(c1)N(Cc1ccc(F)cc1)C(=O)c1ccccc1S2(=O)=O | 8% | . | . | 7.3µM* | 21µM*
CC(=O)Nc1cc(C(=O)NCc2ccc(C)cc2)ccc1S(=O)(=O)c1ccc(Cl)cc1 | 8% | . | . | 16µM* | ?
Cc1ccccc1-n1nc(C)c2cc(C(=O)N3CCN(S(=O)(=O)c4ccc(Cl)cc4)CC3)sc21 | 5% | 0% | -1% | ? | ?
COc1cc2c(cc1NC(=O)CN(C)Cc1ccc(OC)c(OC)c1)oc1ccccc12 | 5% | ? | -9% | 16µM* | 16µM*
COCC(C)NC(=O)NC(=O)c1ccc(Cl)cc1 (centres undefined) | -3% | 24% | 22% | -20% | ?
O=C(Nc1ccccc1)Nc1ccccc1Br | -1% | ? | -24% | ? | 15µM*
CC(NC(=O)C1CCCC1)c1ccccc1 (centres undefined) | . | . | . | -20% | 15%
SMILES | TDP1 inh | RORg inh | VP16 counter | TDP1 cell noCPT | DT40 TDP1 CPT
CCSc1nnc(NC(=O)C(C)(C)C)s1 | 0% | -26% | -1% | 2% | -4%
Cc1ccc(CNC(=O)C(=O)NCC(c2cccnc2)N2CCN(c3ccccc3F)CC2)cc1 (centres undefined) | 1% | . | . | 5.8µM* | 13µM*
COc1cc(NC(=O)CCc2c(C)nn(-c3ccc(N4CCOCC4)nn3)c2C)cc(OC)c1OC | 1% | 16% | 0% | 9% | -5%
Cc1ccc(C(=O)CCC(=O)N(C)CC(=O)Nc2ccccc2Br)cc1 | 2% | -8% | -2% | -8% | 1%
COC(=O)c1ccc(N2C(c3cc(OC)cc(OC)c3)=Cc3ccc(-c4ccc(C(N)=O)cc4)cc3C2CC(=O)C2CC2)cc1 (centres undefined) | . | . | . | 18µM* | ?
COc1cc(NC(=S)NCc2ccco2)cc(OC)c1 | 3% | 5.6µM* | 4%[0.365 µM] | -28% | -26%
CCCCN1C(=O)C2C3C=CC(C2C1=O)C1C2C(=O)N(CCCC)C(=O)C2C31 (centres undefined) | -7% | 3% | -11% | ? | -7%
CC(C)(C)[C@H]1COC(=O)[C@H](NC(=O)OCC2c3ccccc3-c3ccccc32)C/C=C\C[C@@H](CC(=O)N(CCO)Cc2ccccc2)C(=O)N1 | 2% | . | . | 23µM* | 9.2µM*
CCOC(=O)c1ccccc1NC(=O)NCc1cccn1Cc1ccc(F)cc1 | 3% | . | . | 23µM* | 23µM*
CCCCCc1c(-c2cccc(F)c2)ncn1CCc1ccccc1OC | . | . | . | 18µM* | 23µM*
COc1ccc(OC)c(NC(=O)c2ccccc2N(Cc2ccccc2)S(C)(=O)=O)c1 | 1% | ? | -5% | ? | 15µM*
Cc1cc(C[n+]2cc(Br)ccc2N)c2ncccc2c1 | 4% | 2% | -9% | 10µM* | 12µM*
O=C(Nc1nc(-c2ccc(S(=O)(=O)N3CCOCC3)cc2)cs1)c1ccccc1 | -2% | 14% | -10% | 12µM* | ?
COc1cccc(-c2nc(C(N)=O)c3c(n2)n(-c2ccc4c(c2)OCO4)c(=O)n3C)c1OC | 5% | . | . | . | .
C[C@H](O)C#Cc1cnc2c(c1)C(=O)N([C@H](C)CO)C[C@@H](C)[C@H](CN(C)C(=O)Nc1ccc(C(F)(F)F)cc1)O2 | . | . | . | 7.3µM* | 12µM*
